Hit rate of the full screen: of about 340,000 compounds, about 1,000 (0.29%) were called active. No stated cut-off is given here; in the data, inconclusive means inhibition above about 29% without an active follow-up result; inactive means below that. Only a sample is shown. Entries with a potency or affinity are not part of this list.
Biological target: Genome polyprotein (Dengue virus type 2 (strain 16681-PDK53)) (UniProt P29991)
Assay: Dengue-2 NS5 methyltransferase inhibitors, primary screen, biochemical, confirmation dose response (AID 588689)
Details: Dengue-2 NS5 methyltransferase capping enzyme assay, at 25 µM, stronger effect = higher value
[1] = measured here: pilot screen replicate inhibition

Chain of Genome polyprotein (Dengue virus type 2 (strain 16681-PDK53)) (P29991 whole entry, looked up): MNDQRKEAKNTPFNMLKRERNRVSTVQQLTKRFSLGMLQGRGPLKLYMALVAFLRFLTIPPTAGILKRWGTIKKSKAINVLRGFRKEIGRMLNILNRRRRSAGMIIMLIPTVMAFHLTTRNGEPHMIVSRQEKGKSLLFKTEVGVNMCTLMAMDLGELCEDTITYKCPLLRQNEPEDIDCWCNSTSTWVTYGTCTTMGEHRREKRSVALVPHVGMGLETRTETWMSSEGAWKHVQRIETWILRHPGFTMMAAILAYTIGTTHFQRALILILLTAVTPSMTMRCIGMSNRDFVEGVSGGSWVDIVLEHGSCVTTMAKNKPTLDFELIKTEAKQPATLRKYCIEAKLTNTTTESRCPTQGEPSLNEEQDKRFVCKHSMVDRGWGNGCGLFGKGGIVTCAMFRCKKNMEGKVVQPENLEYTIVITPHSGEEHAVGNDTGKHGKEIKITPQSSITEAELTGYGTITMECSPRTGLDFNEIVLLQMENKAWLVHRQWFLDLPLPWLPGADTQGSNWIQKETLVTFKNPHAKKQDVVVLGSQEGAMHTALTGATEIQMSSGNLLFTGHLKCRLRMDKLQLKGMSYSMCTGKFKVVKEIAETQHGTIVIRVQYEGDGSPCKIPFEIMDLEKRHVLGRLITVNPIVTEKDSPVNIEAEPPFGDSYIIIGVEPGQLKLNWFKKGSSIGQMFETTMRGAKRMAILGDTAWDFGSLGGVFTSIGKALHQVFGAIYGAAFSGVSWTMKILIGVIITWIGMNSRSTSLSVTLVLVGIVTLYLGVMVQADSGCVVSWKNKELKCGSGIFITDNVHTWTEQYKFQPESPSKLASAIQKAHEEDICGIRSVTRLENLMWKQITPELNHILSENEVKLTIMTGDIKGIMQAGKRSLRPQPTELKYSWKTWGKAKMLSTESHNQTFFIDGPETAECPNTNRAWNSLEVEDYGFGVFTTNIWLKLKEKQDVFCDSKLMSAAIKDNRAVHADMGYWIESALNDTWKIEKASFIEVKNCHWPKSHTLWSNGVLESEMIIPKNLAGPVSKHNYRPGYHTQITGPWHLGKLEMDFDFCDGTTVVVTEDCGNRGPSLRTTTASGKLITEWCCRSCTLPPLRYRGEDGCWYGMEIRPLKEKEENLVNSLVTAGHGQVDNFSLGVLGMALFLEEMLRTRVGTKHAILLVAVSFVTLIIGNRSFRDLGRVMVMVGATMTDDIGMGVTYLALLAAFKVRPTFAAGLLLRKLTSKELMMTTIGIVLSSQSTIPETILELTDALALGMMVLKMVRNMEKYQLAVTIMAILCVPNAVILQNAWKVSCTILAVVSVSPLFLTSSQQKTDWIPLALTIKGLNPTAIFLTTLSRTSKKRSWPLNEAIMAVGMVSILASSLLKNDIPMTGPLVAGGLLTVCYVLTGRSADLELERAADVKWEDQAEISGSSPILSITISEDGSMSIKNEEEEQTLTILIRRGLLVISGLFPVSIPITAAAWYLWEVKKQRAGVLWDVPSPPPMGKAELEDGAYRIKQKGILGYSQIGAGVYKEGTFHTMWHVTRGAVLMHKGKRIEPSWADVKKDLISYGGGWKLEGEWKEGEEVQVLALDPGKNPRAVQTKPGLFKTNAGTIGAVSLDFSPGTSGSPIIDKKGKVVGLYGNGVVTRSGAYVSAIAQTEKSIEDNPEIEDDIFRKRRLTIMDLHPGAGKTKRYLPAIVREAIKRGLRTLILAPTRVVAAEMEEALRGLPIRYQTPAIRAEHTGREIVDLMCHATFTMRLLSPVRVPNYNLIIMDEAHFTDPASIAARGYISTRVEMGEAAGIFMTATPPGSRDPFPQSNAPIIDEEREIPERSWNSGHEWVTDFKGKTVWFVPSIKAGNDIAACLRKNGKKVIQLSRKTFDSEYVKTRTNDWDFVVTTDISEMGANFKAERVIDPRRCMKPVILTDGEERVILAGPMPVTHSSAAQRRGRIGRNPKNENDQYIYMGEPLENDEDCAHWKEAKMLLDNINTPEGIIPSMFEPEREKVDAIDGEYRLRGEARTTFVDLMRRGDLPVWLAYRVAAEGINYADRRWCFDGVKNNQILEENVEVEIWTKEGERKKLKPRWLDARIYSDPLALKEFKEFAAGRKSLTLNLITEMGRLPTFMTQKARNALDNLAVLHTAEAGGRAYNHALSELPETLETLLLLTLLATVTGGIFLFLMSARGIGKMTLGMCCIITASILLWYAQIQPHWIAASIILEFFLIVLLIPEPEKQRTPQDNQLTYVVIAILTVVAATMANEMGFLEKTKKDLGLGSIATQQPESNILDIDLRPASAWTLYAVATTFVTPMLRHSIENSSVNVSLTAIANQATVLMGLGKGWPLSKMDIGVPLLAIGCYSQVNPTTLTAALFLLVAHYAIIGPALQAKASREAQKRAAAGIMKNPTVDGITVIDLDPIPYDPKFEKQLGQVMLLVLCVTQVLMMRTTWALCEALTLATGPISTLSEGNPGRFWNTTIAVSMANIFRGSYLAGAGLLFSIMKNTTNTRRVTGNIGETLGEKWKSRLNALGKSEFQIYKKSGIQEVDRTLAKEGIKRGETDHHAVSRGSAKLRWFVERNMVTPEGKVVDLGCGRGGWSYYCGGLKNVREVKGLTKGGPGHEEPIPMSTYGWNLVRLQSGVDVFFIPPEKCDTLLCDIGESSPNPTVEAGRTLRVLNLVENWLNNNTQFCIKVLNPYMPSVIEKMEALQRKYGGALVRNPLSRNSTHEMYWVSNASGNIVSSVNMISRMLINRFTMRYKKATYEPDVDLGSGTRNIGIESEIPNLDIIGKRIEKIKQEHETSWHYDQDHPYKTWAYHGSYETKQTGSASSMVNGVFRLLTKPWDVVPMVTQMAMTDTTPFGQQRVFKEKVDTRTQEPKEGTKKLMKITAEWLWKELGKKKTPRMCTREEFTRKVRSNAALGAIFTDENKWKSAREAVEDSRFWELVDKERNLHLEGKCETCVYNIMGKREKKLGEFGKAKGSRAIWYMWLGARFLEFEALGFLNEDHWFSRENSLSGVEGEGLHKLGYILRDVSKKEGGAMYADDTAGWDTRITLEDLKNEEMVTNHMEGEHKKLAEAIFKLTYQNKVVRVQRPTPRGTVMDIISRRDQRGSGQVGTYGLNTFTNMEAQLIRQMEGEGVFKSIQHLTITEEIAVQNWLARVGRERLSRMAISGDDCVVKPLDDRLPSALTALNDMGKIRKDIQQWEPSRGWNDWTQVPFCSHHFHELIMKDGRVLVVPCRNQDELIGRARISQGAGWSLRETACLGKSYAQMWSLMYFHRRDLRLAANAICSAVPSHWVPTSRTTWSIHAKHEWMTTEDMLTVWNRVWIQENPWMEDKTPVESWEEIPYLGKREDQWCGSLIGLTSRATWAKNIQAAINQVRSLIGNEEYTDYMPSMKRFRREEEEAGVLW

Row | SMILES | inhibition | inhibition [1] [%]
1 | Cc1cc(C)cc(NC(=O)CS(=O)(=O)c2cccc3nsnc23)c1 | -0.79% (inactive) | –
2 | Cc1ccc(NS(=O)(=O)Cc2ccccc2)cc1Cl | -1.36% (inactive) | –
3 | CCC1CCCCN1S(=O)(=O)c1ccc2c(c1)CCN2C(C)=O (configuration not stated) | -10.9% (inactive) | –
4 | CC(=O)c1ccc(-n2c(=O)[nH]c(=O)c3c(N)c(C(=O)c4ccc(Cl)cc4)sc32)cc1 | -6.85% (inactive) | –
5 | CC(C)(C)OC(=O)C[C@@H]1C/C=C\C[C@@H](CC(=O)N(CCO)Cc2ccccc2)C(=O)N2CCC[C@H]2COC1=O | -2.31% (inactive) | -4.54
6 | CC1=NN(c2ccc(C)cc2C)C(=O)C1C(c1ccccc1O)C1C(=O)N(c2ccc(C)cc2C)N=C1C (configuration not stated) | 15.6% (inactive) | –
7 | CC1=NN(c2ccc(C)cc2C)C(=O)C1C(c1cccc(O)c1)C1C(=O)N(c2ccc(C)cc2C)N=C1C (configuration not stated) | 26.6% (inactive) | –
8 | CCc1ccc(OCC(O)CNC(C)(C)C)cc1 (configuration not stated) | -2.07% (inactive) | –
9 | O=[N+]([O-])c1cccc(/C=C/c2nc[nH]c2[N+](=O)[O-])c1 | -14.1% (inactive) | –
10 | O=c1[nH]c(/C=C\c2cccc(Cl)c2)nc(O)c1[N+](=O)[O-] | 15.9% (inactive) | –
11 | Cn1c(/C=C/c2ccc(Cl)cc2Cl)c([N+](=O)[O-])c(=O)n(C)c1=O | 2.64% (inactive) | –
12 | Clc1ccc(C=Cc2ccccn2)c(Cl)c1 | 3.5% (inactive) | –
13 | Clc1ccc(/C=C/c2nc3ccccc3[nH]2)c(Cl)c1 | 3.38% (inactive) | -0.3
14 | CCOc1ccc(/C=C\c2nc(O)c([N+](=O)[O-])c(=O)[nH]2)cc1OCC | -0.66% (inactive) | –
15 | CCOc1ccc(/C=C/c2c([N+](=O)[O-])c(=O)n(C)c(=O)n2C)cc1 | 0.74% (inactive) | –
16 | O=[N+]([O-])c1cccc(/C=C/c2ccncc2)c1 | 2.32% (inactive) | –
17 | O=[N+]([O-])c1cccc(C=NN2CCCCCC2)c1 | -2.33% (inactive) | –
18 | O=c1cc(O)c2sc3nc4c(c(C(F)(F)F)c3c2[nH]1)CCCCC4 | 0.88% (inactive) | –
19 | Cc1cc(-c2csc(Nc3ccccn3)n2)ccc1F | -8.87% (inactive) | –
20 | O=C(NCCCn1ccnc1)c1cccc(S(=O)(=O)Nc2ccccc2F)c1 | -2.82% (inactive) | –

Row | SMILES | inhibition | inhibition [1] [%]
21 | COc1cccc(N=C2SC(CC(=O)Nc3ccccc3)C(=O)N2Cc2ccccn2)c1 (configuration not stated) | -4.38% (inactive) | –
22 | COc1ccc(-c2c(-c3cc(OC)cc(OC)c3)n(C)c3ccc(-c4ccc(OC)cc4F)cc23)cc1 | -1.04% (inactive) | –
23 | O=C(CSc1nnc(-c2ccccc2)n1-c1ccccc1)N1c2ccccc2Sc2ccccc21 | -3.27% (inactive) | –
24 | Cc1nc(SCC(=O)N2c3ccccc3Sc3ccccc32)n[nH]1 | -1.38% (inactive) | –
25 | COCCCNCC(O)COc1cccc2[nH]c(C)cc12 (configuration not stated) | 3.64% (inactive) | –
26 | CC1(C)CC(CC(=O)O)(c2ccccc2)CCO1 (configuration not stated) | -6.14% (inactive) | –
27 | C=CCNC(=O)c1ccc(OC)cc1 | -4.57% (inactive) | –
28 | Cc1ccc(S(=O)(=O)Oc2ccccc2/C=N/O)cc1 | -1.81% (inactive) | –
29 | Cc1ccc(S(=O)(=O)Oc2ccccc2/C=N/NC(N)=S)cc1 | -0.7% (inactive) | –
30 | Cc1ccc(S(=O)(=O)Oc2ccccc2/C=C2\SC(=O)NC2=O)cc1 | 12.8% (inactive) | –
31 | O=c1cc(Cl)c(-c2ccccc2)n[nH]1 | -1.61% (inactive) | –
32 | O/N=C\c1ccccc1Oc1ccc(F)cc1 | -8.72% (inactive) | –
33 | O=C(O)/C=C\c1ccccc1Oc1ccc(F)cc1 | -0.72% (inactive) | –
34 | O=C1NC(=O)C(=Cc2ccccc2)N1 | -3.98% (inactive) | –
35 | Cc1ccc(S(=O)(=O)Oc2ccccc2/C=C2/SC(=O)NC2=O)cc1 | 6.22% (inactive) | –
36 | COc1ccc(NS(=O)(=O)c2cc(NC(=O)C3CC3)ccc2N2CCOCC2)cc1 | 0% (inactive) | –
37 | Cn1cnc([N+](=O)[O-])c1SCC(=O)NN | 1.55% (inactive) | –
38 | COc1ccc([N+](=O)[O-])cc1N(CC(=O)NC1CCCCC1)S(C)(=O)=O | 1.47% (inactive) | –
39 | COc1cccc(CN2CC(C(=O)NCCOc3ccccc3F)CCC2=O)c1 (configuration not stated) | -4.36% (inactive) | –
40 | O=C1Cc2cc(S(=O)(=O)N3CCNCC3)ccc2N1 | 0.77% (inactive) | –

Row | SMILES | inhibition | inhibition [1] [%]
41 | O=C(c1cccc(S(=O)(=O)N2CCN(c3ccc(F)cc3)CC2)c1)N1CCCC1 | -6.98% (inactive) | –
42 | CCc1nc2sc(C)c(C)c2c(=O)n1CCO | -0.54% (inactive) | –
43 | N/C(=N\S(=O)(=O)c1ccccc1)c1ccc([N+](=O)[O-])cc1 | -9.13% (inactive) | –
44 | O=C(Oc1ccc(NC2=C(Cl)C(=O)c3ccccc3C2=O)cc1)c1ccc([N+](=O)[O-])cc1 | 11.5% (inactive) | –
45 | CC(=O)c1cc2c(cc1F)C(C)(C)CCC2(C)C | 5.57% (inactive) | –
46 | COc1c2occc2c(OC)c2c(=O)cc(C)oc12 | -2.99% (inactive) | –
47 | COc1c2ccoc2cc2oc(C)cc(=O)c12 | -4.89% (inactive) | –
48 | Cc1ccc(CC2SC(N)=NC2=O)cc1 (configuration not stated) | 0% (inactive) | –
49 | CC(C)(C)NC(=O)NC(=O)CN1CCN(c2ccc(O)cc2)CC1 | 1.52% (inactive) | –
50 | Cc1cc(N)n(-c2ccc(Cl)cc2)n1 | -6.66% (inactive) | –
51 | Cc1ccc(S(=O)(=O)n2cnc3cc([N+](=O)[O-])ccc32)cc1C | 0.8% (inactive) | –
52 | Cc1cccc(-n2cc(-c3ccc([N+](=O)[O-])cc3)[nH]c2=S)c1 | -5.13% (inactive) | –
53 | Cc1ccc(-n2cc3ccc([N+](=O)[O-])cc3n2)cc1 | -5.66% (inactive) | –
54 | Cc1ccc(C)c(-n2c3nc(=O)n(C)c(=O)c-3cc3ccccc32)c1 | 0% (inactive) | –
55 | Cc1cccc(-n2cnc3cc([N+](=O)[O-])ccc32)c1 | 0% (inactive) | –
56 | Cc1ccc(-n2c3nc(=O)[nH]c(=O)c-3cc3c(C)nn(-c4ccccc4)c32)c(C)c1 | 4.54% (inactive) | –
57 | Cn1c2nc(=O)[nH]c(=O)c-2cc2ccccc21 | -2.42% (inactive) | –
58 | Cc1ccc(-n2c(C)nn(Cc3ccc([N+](=O)[O-])cc3)c2=O)cc1 | -7.53% (inactive) | –
59 | O=S(=O)(c1ccc(Cl)cc1)N1CCN(CCc2ccncc2)CC1 | -1.66% (inactive) | –
60 | Cc1cccc(C(C)C)c1NC(=O)COC(=O)CNS(=O)(=O)c1ccccc1 | 0% (inactive) | –

Source: PubChem BioAssay AID588689 (Southern Research Specialized Biocontainment Screening …, 2011)
